Test [1] in a line: Nuclear factor erythroid 2-related factor 2/antioxidant responsive element (Nrf2/ARE) small molecule agonists: qHTS cell viability counter screen in human keratinocytes (AID 1919968; active = well fitted curve in the direction sought with a large enough effect in the repeat runs; an effect the other way counts as inactive or inconclusive; also: nearly all actives have a fitted effect of over 55% in size; also: potency is read from the fitted curve at half-maximal effect). Summed up:
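Parallel cytotoxicity read: KeratinoSens HaCaT cells, compound treatment 23 h, viability by CellTiter-Fluor fluorescence 1 h post-reagent.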

Test [2] can be described thus: Nuclear factor erythroid 2-related factor 2/antioxidant responsive element (Nrf2/ARE) small molecule agonists: luciferase reporter gene qHTS assay in human keratinocytes (AID 1919969). Also: nearly all actives have a fitted effect of over 35% in size.
For test [3], the target named is Gonadotropin-releasing hormone receptor (Homo sapiens) (UniProt P30968). The test can be described thus: Human gonadotropin-releasing hormone receptor (GnRHR) small molecule agonists, calcium flux assay in GnRHR-HEK293 cells (AID 1920063). Also: nearly all actives have a fitted effect of over 35% in size. Summed up: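 Calcium flux, agonist mode, human GnRHR stably integrated in HEK293; dye 1 h at 37 C before compound; Ex/Em=480/540 kinetic read, 3 min; 15 concentrations, triplicate.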

For test [4], the target named is KiSS-1 receptor (Homo sapiens) (UniProt Q969F8). The test can be described thus: Human kisspeptin (KISS1R) small molecule agonists, calcium flux assay in KISS1R-HEK293 cells (AID 1920064; active = well fitted curve in the direction sought with a large enough effect in the repeat runs; an effect the other way counts as inactive or inconclusive). An outline of the steps:
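Triplicate 15-concentration series were applied to dye-loaded human KISS1R HEK293 cells, and agonist-evoked calcium fluorescence was captured for 3 min.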

The nature of test [5]: p53 small molecule agonists, cell-based qHTS assay with human liver microsomes (AID 1963577).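 Also: p53 response element beta-lactamase reporter cells with liver microsomes plus NADPH.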 An outline of the steps:
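Steps: plate p53RE-bla cells, incubate 5 h at 37 C; add compound in DMSO; add microsomes (0.5 mg/mL final) and NADPH (0.5 mg/mL final); incubate 16 h at 37 C; add LiveBLAzer, 2 h RT; read fluorescence.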

Test [6] can be described thus: p53 small molecule agonists, cell-based qHTS assay with rat liver microsomes (AID 1963578). An outline of the steps: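 Metabolic activation is supplied by rat liver microsomes with NADPH (each 0.5 mg/mL final). p53RE-bla cells incubate with compound 16 h at 37 C; reporter activity is measured by LiveBLAzer fluorescence.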
The nature of test [7]: p53 small molecule agonists, cell-based qHTS assay with rat liver microsomes: qHTS cell viability counter screen (AID 1963580). Also: nearly all actives have a fitted effect of over 45% in size. Also: potency is read from the fitted curve at half-maximal effect. Summed up:
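After the beta-lactamase ratio was read, CellTiter-Glo was added to the same wells and luminescence measured at 30 min; cells had been treated 16 h at 37 C with compounds, rat liver microsomes and NADPH (0.5 mg/mL final each).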

A short description of test [8]: p53 small molecule agonists, cell-based qHTS assay: qHTS cell viability counter screen (AID 1963581). Also: nearly all actives have a fitted effect of over 45% in size. An outline of the steps:
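Multiplexed with the reporter read, a CellTiter-Glo step (30 min, room temperature) gauges ATP-based viability of HCT-116 p53RE-bla cells after 16 h compound incubation at 37 C.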

A short description of test [9]: p53 small molecule agonists, cell-based qHTS assay (AID 1963582; active = well fitted activation curve with a large enough effect in the signal ratio in the repeat runs, not every such curve was filed as active; the % refers to the signal ratio). Summed up: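 Beta-lactamase reporter cells (p53RE-bla) treated with compounds for 16 h at 37 C; FRET substrate, 2 h, room temperature; fluorescence intensity.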
Test [10] deals with 5-hydroxytryptamine receptor 2A (Homo sapiens) (UniProt P28223). The test can be described thus: 5-hydroxytryptamine receptor 2A (HTR2A) small molecule antagonists, cell-based qHTS assay (AID 1963586). Also: nearly all actives have a fitted effect of over 45% in size. Summed up: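 CHO cells stably expressing human HTR2A were plated for 18 h at 37 C, then loaded with calcium dye for 1 h. Compounds were preincubated 5 min at room temperature before DOI (4 nM solution) was added. Kinetic fluorescence was read for 3 min.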

Test [11] shares this target. Kind of test: 5-hydroxytryptamine receptor 2A (HTR2A) small molecule agonists, cell-based qHTS assay (AID 1963587). Also: nearly all actives have a fitted effect of over 30% in size. Summed up:
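CHO cells stably expressing human HTR2A, plated 18 h, loaded with calcium dye 1 h at 37 C. Agonist mode: compounds added and intracellular calcium fluorescence recorded kinetically for 2 min at 1 sec intervals.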

Test [12] concerns the target Muscarinic acetylcholine receptor M1 (Homo sapiens) (UniProt P11229). Kind of test: Cholinergic receptor muscarinic 1 (CHRM1) small molecule antagonists, cell-based qHTS assay (AID 1963588). Also: nearly all actives have a fitted effect of over 40% in size. An outline of the steps:
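Compounds were tested at 15 concentrations in three independent runs. Dye-loaded CHRM1-CHO cells were exposed 5 min at room temperature before stimulation by acetylcholine added at 50nM. Intracellular calcium was read kinetically on FDSS for 3 min.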

Test [13] shares this target. The test can be described thus: Cholinergic receptor muscarinic 1 (CHRM1) small molecule agonists, cell-based qHTS assay (AID 1963589). Also: nearly all actives have a fitted effect of over 35% in size. An outline of the steps: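 qHTS, 15-point titration, 3 independent runs: compounds pin-transferred onto dye-loaded CHRM1-CHO cells (human M1), calcium fluorescence followed every second to detect agonism.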
A short description of test [14]: cAMP Responsive Elements (CRE) small molecule agonists, cell-based qHTS assay (AID 1963590). Summed up:
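Quantitative HTS for CRE agonists: HEK 293T CRE-bla cells, overnight plating, 3 h compound incubation at 37 C/5% CO2, then 2 h room-temperature LiveBLAzer B/G FRET substrate loading.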

The nature of test [15]: cAMP Responsive Elements (CRE) small molecule antagonists, cell-based qHTS assay (AID 1963591; active = well fitted inhibition curve with a large enough effect in the signal ratio in the repeat runs, not every such curve was filed as active; the % refers to the signal ratio). An outline of the steps:
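Fluorescence intensity from cleaved LiveBLAzer B/G substrate (2 h, room temperature) quantified CRE-bla activity in HEK 293T cells exposed 3 h to compound with 0.25 uM final NKH477.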

In test [16] the target is Beta-2 adrenergic receptor (Homo sapiens) (UniProt P07550). The test can be described thus: Adrenergic beta2 receptor (ADRB2) small molecule antagonists, cell-based qHTS assay (AID 1963592). Also: series mostly up to about 92 µM; nearly all actives have a fitted effect of over 50% in size. An outline of the steps:
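Assay format: CHO-ADRB2 cells, 18-20hr seeding at 37C/5% CO2, then compound plus 1nM isoproterenol agonist mix for 0.5hr RT. Homogeneous time-resolved fluorescence cAMP detection after 1hr, expressed as 665/615 nm ratio.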

The target of test [17] is D(2) dopamine receptor (Homo sapiens) (UniProt P14416). Kind of test: Dopamine D2 receptor (DRD2) small molecule agonists, cell-based qHTS assay (AID 1963594). Also: nearly all actives have a fitted effect of over 35% in size. Summed up:
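HEK293 cells stably expressing human DRD2, pre-treated with PDE inhibitor Ro20-1724 (0.1 mM final) and compound 10 min at room temperature, then stimulated with NKH477 (200nM […]) for 30 min. cAMP read by HTRF (665/620 nm).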

For test [18] the target is unchanged. The test can be described thus: Dopamine D2 receptor (DRD2) small molecule antagonists, cell-based qHTS assay (AID 1963595; active = well fitted inhibition curve with a large enough effect in the signal ratio in the repeat runs, with a control signal flat; the % refers to the signal ratio). Summed up:
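Antagonist mode in DRD2-HEK293 cells: after compound addition with 0.1 mM Ro20-1724, cells received quinpirole (12 nM) and NKH477 (200 nM) for 30 min at room temperature; HTRF cAMP read after 1 h detection.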

Test [19] is described as follows: p53 small molecule agonists, cell-based qHTS assay with human liver microsomes: qHTS cell viability counter screen (AID 1963579). Also: nearly all actives have a fitted effect of over 45% in size. Summed up:
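After the 460/530 nm beta-lactamase read, CellTiter-Glo was added to the same wells and luminescence measured after 30 min at room temperature, giving viability of p53RE-bla cells treated 16 h with compounds plus microsomes and NADPH.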

Each structure is given as a SMILES string. A number with no mark means an inactive call. Inconclusive results are not listed. Calls of active or inactive are those of the source. Unless noted, calls follow the shape of the full dose curve.

Chain of Muscarinic acetylcholine receptor M1 (Homo sapiens) (P11229 whole entry, looked up): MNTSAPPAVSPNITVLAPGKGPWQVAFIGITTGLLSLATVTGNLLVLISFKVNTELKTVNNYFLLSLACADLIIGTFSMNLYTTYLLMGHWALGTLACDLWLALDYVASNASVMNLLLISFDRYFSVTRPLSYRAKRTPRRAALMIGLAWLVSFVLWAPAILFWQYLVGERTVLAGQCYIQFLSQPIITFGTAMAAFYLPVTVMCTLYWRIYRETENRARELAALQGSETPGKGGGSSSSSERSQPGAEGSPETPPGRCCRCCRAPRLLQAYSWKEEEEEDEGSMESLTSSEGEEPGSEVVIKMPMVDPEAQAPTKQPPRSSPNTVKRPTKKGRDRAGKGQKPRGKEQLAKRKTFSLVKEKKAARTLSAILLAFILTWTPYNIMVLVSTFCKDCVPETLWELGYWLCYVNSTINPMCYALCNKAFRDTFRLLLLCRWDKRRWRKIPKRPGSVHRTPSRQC
Chain of 5-hydroxytryptamine receptor 2A (Homo sapiens) (P28223 whole entry, looked up): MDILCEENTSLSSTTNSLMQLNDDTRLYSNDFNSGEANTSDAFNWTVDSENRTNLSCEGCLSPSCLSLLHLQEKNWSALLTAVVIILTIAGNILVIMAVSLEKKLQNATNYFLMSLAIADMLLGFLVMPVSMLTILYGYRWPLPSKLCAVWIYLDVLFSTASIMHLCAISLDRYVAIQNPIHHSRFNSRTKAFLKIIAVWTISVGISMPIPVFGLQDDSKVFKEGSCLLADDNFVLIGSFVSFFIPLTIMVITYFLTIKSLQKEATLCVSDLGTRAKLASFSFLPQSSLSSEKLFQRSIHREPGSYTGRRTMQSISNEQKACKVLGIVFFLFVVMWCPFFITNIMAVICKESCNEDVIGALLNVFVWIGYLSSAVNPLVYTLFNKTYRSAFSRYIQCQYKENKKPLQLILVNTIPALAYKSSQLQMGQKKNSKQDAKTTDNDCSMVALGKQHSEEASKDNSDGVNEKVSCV
Chain of Gonadotropin-releasing hormone receptor (Homo sapiens) (P30968 whole entry, looked up): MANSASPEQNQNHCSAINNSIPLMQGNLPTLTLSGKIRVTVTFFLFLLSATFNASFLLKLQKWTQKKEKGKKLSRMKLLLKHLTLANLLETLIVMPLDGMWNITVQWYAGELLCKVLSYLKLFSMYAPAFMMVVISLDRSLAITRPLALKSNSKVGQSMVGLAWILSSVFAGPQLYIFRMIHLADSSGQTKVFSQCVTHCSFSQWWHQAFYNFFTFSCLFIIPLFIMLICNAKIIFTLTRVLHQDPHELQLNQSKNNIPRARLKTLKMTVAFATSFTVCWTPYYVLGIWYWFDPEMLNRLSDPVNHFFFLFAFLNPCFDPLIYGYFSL
Chain of D(2) dopamine receptor (Homo sapiens) (P14416 whole entry, looked up): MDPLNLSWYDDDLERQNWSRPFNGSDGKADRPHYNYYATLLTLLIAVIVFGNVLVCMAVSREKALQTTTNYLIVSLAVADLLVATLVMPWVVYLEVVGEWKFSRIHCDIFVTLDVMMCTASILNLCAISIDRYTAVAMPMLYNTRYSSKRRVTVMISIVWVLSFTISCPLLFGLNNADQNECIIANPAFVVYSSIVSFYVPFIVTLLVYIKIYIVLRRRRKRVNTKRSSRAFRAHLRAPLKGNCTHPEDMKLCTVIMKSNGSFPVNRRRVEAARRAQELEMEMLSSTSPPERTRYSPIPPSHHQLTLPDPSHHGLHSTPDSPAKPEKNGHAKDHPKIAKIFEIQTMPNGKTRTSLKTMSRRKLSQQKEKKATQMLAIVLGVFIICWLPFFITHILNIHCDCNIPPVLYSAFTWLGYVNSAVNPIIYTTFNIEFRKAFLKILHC
Chain of KiSS-1 receptor (Homo sapiens) (Q969F8 whole entry, looked up): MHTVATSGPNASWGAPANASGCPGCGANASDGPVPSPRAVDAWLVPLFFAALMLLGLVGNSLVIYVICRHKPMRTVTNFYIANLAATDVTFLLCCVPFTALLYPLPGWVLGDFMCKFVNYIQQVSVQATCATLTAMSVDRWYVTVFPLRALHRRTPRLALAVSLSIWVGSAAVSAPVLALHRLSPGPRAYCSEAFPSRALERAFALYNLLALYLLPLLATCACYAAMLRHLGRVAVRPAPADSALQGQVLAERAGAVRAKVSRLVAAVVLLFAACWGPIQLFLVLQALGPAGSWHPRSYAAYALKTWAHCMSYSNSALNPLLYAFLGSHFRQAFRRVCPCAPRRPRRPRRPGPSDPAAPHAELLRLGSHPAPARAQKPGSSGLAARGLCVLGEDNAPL
Chain of Beta-2 adrenergic receptor (Homo sapiens) (P07550 whole entry, looked up): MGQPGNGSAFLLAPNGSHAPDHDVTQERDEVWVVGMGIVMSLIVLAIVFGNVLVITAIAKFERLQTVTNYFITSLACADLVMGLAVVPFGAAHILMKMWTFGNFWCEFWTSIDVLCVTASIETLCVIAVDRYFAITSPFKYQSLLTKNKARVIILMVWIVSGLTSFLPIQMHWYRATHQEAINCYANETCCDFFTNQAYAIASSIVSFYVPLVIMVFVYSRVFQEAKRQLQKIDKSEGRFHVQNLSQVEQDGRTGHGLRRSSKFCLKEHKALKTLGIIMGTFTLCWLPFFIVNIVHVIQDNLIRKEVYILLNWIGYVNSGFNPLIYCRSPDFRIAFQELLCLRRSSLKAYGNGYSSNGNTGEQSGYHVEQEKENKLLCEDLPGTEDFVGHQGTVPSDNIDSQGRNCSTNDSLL

`Cc1cc(C)c(C=O)c(C)c1`: the Potency entry in test [1], in [2], in [3], in test [5], in test [6] and in test [7] was “inactive” each time. For the same compound, the Potency entry in test [8], in [9], in test [10], in test [11], in test [12] and in test [13] was “inactive” each time. The Potency entry in test [14], in test [15], in [16], in [17] and in test [18] was “inactive” each time. The result in test [4] was inactive.
For the compound `CCOC(=O)C(=O)c1csc(NC=O)n1`, the Potency entry in test [1], in test [2], in test [3], in test [5], in test [6] and in test [19] was “inactive” throughout. The Potency result in [7], in test [9], in [10], in test [11], in test [12] and in [13] was “inactive” each time. Moreover, the Potency result in [14], in [15], in [16], in test [17] and in test [18] was “inactive” throughout. Further, in test [4], the result was inactive.
As to `Nc1cccc(S(=O)(=O)O)c1`, the Potency entry in [1], in [2], in [3], in test [5], in test [6] and in test [19] was “inactive” each time. The Potency result in test [7], in test [9], in [10], in [11], in test [12] and in [13] was “inactive” each time. Moreover, the Potency result in test [14], in test [15], in test [16], in test [17] and in test [18] was “inactive” each time. Moreover, the result in [4] was inactive.
Regarding `Cn1cccc1`, the Potency result in test [1], in [2], in [3], in test [5], in test [6] and in [19] was “inactive” each time. Besides, the Potency entry in test [7], in test [9], in [10], in test [11], in test [12] and in test [13] was “inactive” each time. For the same compound, the Potency result in test [14] and in test [15] was “inactive” each time. Also, the result in [4] was inactive.
Turning to `CCCCCCCCCCCCOC(=O)c1ccc(O)cc1`, the Potency in [1] was 43.6 µM (active). In addition, the Potency result in [2], in [3], in [5], in [6], in [19] and in [7] was “inactive” throughout. For the same compound, the Potency entry in test [9], in [10], in test [11], in test [12], in test [13] and in test [14] was “inactive” in each case. The Potency entry in [15], in [16] and in test [18] was “inactive” in each case. Also, in test [4], the outcome was inactive.
In the case of `CN1[C@@H]2CC[C@H]1CC(OC(=O)c1c[nH]c3ccccc13)C2` (some centres not stated), the Potency result in test [1], in test [2], in test [3], in test [5], in test [6] and in test [19] was “inactive” throughout. Also, the Potency entry in test [7], in test [9], in test [14], in test [15], in test [17] and in test [18] was “inactive” in each case. Besides, the result in [4] was inactive.
For `CCCCCCCCCCCCCCCCCC#N`, the Potency result in test [1], in test [2], in [3], in [5], in test [6] and in [19] was “inactive” throughout. Also, the Potency result in test [9], in test [10], in test [11], in test [12], in test [13] and in [14] was “inactive” throughout. In addition, the Potency entry in [15], in test [16], in [17] and in test [18] was “inactive” each time. For the same compound, the result in [4] was inactive. Also, the Potency in test [7] was 1.65 µM (active).

The values are drawn from PubChem BioAssay (Tox21).
